Shown are actives, neighbours in structure and some others; about 4.1% of the full set was active somewhere.
rCAG binder – molecules binding r(CAG) RNA repeats; r(CAG) RNA repeat, TO-PRO-1 dye displacement fluorescence; inhibition, % at 3 µM; actives 1.3% (n = 370,000);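 active means inhibition above the plate cutoff, the mean of all test compounds on that plate plus 3 SD, cut at about 35% in these data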;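 further: 0% = DMSO alone and 100% = 100 µM mitoxantrone as full dye displacement; higher means more dye released from RNA so lower well fluorescence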
LEDGF integ inh – blocks HIV-1 LEDGF/p75-dependent DNA integration; inhibition, % at 3.7 µM; actives 0.64% (n = 370,000); TR-FRET IN-LEDGF/p75 DNA integration, Eu/Cy5;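 active means inhibition above the screen-wide mean plus 3 SD, cut at about 13% in these data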;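 further: signal is the Cy5 over europium emission ratio at 671 and 618 nm; 0% = plate median of compound wells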
MBD2 DNA inh – inhibitors of human MBD2 binding to methylated oligonucleotide; TR-FRET; actives 0.31% (n = 370,000); Q9UBB5; inhibition, % at 4.4 µM; in the data active means inhibition above about 13%
Target sequence (Q9UBB5 whole entry, looked up): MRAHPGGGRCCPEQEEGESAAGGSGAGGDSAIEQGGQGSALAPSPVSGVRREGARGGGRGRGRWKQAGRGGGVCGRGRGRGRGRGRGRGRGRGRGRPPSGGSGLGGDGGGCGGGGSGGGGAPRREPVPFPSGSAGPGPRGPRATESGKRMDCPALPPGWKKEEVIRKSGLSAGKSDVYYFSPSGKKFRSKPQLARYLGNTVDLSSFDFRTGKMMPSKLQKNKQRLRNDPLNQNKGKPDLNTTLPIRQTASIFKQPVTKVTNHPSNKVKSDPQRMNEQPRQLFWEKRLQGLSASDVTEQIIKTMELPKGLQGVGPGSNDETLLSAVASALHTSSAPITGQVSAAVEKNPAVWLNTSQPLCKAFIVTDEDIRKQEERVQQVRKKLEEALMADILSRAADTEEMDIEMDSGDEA
ABHD5-PLIN5 inh – inhibitors of human ABHD5-perilipin-5 interaction; Split G. princeps luciferase complementation, luminescence, 4 h; inhibition, % at 4 µM; actives 0.78% (n = 360,000); Q00G26+Q8WTS1;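 active means inhibition above the mean inhibition across every tested compound plus 3 SD, cut at about 22% in these data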;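 further: 0% = DMSO only wells and the 100% control is not disclosed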
PRMT1 FP inh – inhibitors of human PRMT1; Q99873; recombinant PRMT1, activity-based probe fluorescence polarization; inhibition, % at 2.79 µM; actives 1.3% (n = 370,000);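 active means inhibition above about 21% made by adding two undisclosed values, limit read from the data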
UHRF1 MBD2 ctr – blocks human UHRF1 binding to methylated DNA; UHRF1 binding to methylated oligo, TR-FRET; actives 0.75% (n = 370,000); AID 687016; Q96T88; inhibition, % at 4.4 µM; in the data active means inhibition above about 21%;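 further: UHRF1 SRA domain binding a hemimethylated CpG hairpin DNA probe; 0% = median of test compound wells and 100% = reference inhibitor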
ABHD5 PLIN5 conf – ABHD5-PLIN5 interaction inhibition, confirmed. shares compounds with ABHD5-PLIN5 inh. biochemical ABHD5-PLIN5 interaction, luminescence. inhibition, % at 4 µM. actives 67% (n = 2,200). AID 651612; in the data active means inhibition above about 23%;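 further: 0% = DMSO vehicle wells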
HNF4 counter – counter-screen for ABHD5-PLIN5 inhibitors: HNF4 split-luciferase; inhibition, % at 4 µM; actives 77% (n = 2,200); HNF4 dimerization, luminescence, biochemical; shares compounds with ABHD5-PLIN5 inh;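 active means mean inhibition across replicate wells exceeding the computed hit threshold, cut at about 13% in these data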;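 further: light from luciferase halves that rejoin when HNF4 fusion proteins dimerize; 0% = DMSO only wells and the 100% control is not given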
The depositor's hits bear a star; . = no result given.

SMILES	rCAG binder	LEDGF integ inh	MBD2 DNA inh	ABHD5-PLIN5 inh	PRMT1 FP inh	UHRF1 MBD2 ctr	ABHD5 PLIN5 conf	HNF4 counter
Cc1cccc(C)c1NC(=O)C(c1ccc(C#N)cc1)n1c(=O)c(-c2ccco2)nc2ccccc21 (configuration not stated)	29.1	0.0	-6.5	49.8*	8.8	-4.8	62.8*	8.1
COc1ccc(OC)c(-c2cc(C(=O)N/N=C(\C)c3cccnc3)c3ccccc3n2)c1	11.6	-2.9	1.1	-2.1	2.4	-0.9	.	.
C#CCNC(=O)C[C@H]1C[C@@]2(C(=O)OC)C(=C[C@H](COCc3ccccc3)O[C@@H]2C)N(Cc2ccc3c(c2)OCO3)C1=O	1.9	-0.2	2.5	.	4.9	-1.4	.	.
COC(=O)c1ccc2nc(-c3ccco3)c(Cc3ccccc3)n2c1	25.0	8.5	1.2	67.4*	23.8*	21.6*	56.8*	83.1*
Oc1ccc(Cl)cc1/C=C/c1ccc2cccc(O)c2n1	32.0	-1.1	-0.7	0.2	-2.1	-0.1	.	.
COc1cccc(CC(=O)O[C@@H]2CCC[C@@]3(C(=O)N(Cc4ccccc4)c4ccccc43)[C@H]2NC(=O)CCc2ccccc2)c1	8.7	-1.8	-0.6	.	-0.6	0.5	.	.
Cc1nnc(C)n1/N=C/c1ccc(-c2ccccc2Cl)o1	-1.0	-4.6	5.2	1.3	2.6	3.3	.	.
CCN=C1SC(C(=O)Nc2cccc(C)c2)CC(=O)N1CC (configuration not stated)	-0.9	0.1	9.6	-6.8	7.4	7.0	.	.
CCCSc1nc(NCc2ccco2)c2c3c(sc2n1)COC(C)(C)C3	15.3	1.0	-5.7	28.2*	3.2	0.5	6.6	4.9
CCOC(=O)[C@@]12CCC3=C1N(CCC3)C(=O)[C@H](CC(=O)NCCCN1CCCC1=O)C2	-0.5	-2.1	-3.5	.	-2.8	-1.1	.	.
NC(=O)CCN1CCN(CCOC2Cc3cc(Cl)ccc3Sc3ccccc32)CC1 (configuration not stated)	-4.6	2.0	0.9	24.8*	-3.8	-1.1	22.2*	6.5
CC(=O)c1cccc(NC(=O)c2ccccc2N(C)S(=O)(=O)c2ccc(C)cc2)c1	-4.0	0.2	1.6	-2.5	4.6	2.8	.	.
Fc1ccc2nc(-c3ccc(CN4CCC(c5nc6ccccc6[nH]5)CC4)cc3)c(-c3ccccc3)nc2c1	11.7	1.8	7.8	.	-1.9	-1.1	.	.
COc1ccc(C(=O)Nc2cc(Cl)c(Br)cc2C(=O)O)cc1	.	1.4	-0.7	.	-2.5	-0.3	.	.
CC(C)CN1C(=O)C[C@]2(C(=O)N(C)c3ccc(NS(=O)(=O)C4CCCCC4)cc32)C1c1ccccc1 (some centres not stated)	4.3	0.6	-0.2	.	5.2	0.2	.	.
CC(C)N1CCCCC(NC(=O)c2ccccc2)C1=O (configuration not stated)	1.0	-2.6	5.8	.	8.7	1.3	.	.
BrC(=C\c1ccccc1)/C=N/n1cnnc1	2.4	-4.5	5.9	38.0*	11.1	2.9	42.2*	44.6*
O=c1c(-c2ccco2)nc2ccccc2n1C(CCc1ccccc1)c1nc2ccccc2[nH]1 (configuration not stated)	31.6	6.1	2.3	72.4*	4.7	-3.4	55.1*	9.6
Cc1ccc(NC(=O)Cc2cccc(OC(F)F)c2)c(S(=O)(=O)N2CCOCC2)c1	2.7	3.7	-5.2	.	-4.7	1.4	.	.
COc1ccc2nc3ccccc3nc2c1N	6.1	3.4	-28.5	37.9*	13.0	-8.2	-0.2	10.4
O=C(NCc1cccnc1)/C(=C\c1ccc(-c2ccc(Br)cc2)o1)S(=O)(=O)c1ccccc1	2.5	-1.0	-1.4	73.3*	8.5	1.1	92.8*	82.7*
CCN(Cc1ccncc1)Cc1ccc(OC)cc1OC	-0.2	5.6	0.6	26.3*	-6.7	-0.3	-1.2	7.7
COc1cccc(N(C)C(=O)[C@@H](C2CC2)[C@@H](O)c2ccc(Cl)cc2)c1	-4.1	7.7	-5.5	.	-7.0	-2.6	.	.
OCC1(Cc2ccc(Cl)cc2)CCN(CCCc2ccccc2)CC1	-5.0	-2.8	-1.9	5.8	-2.0	-1.5	.	.
Cc1cc(/C=C2\SC(=Nc3ccccc3)NC2=O)c(C)n1-c1ccc(S(N)(=O)=O)cc1	25.8	1.7	-2.7	28.5*	0.7	12.7	6.8	7.0
SMILES	rCAG binder	LEDGF integ inh	MBD2 DNA inh	ABHD5-PLIN5 inh	PRMT1 FP inh	UHRF1 MBD2 ctr	ABHD5 PLIN5 conf	HNF4 counter
COCc1cc(N2CCN(C(=O)OC(C)(C)C)C[C@H]2C)ccc1Br	0.0	4.7	-7.8	.	-5.5	-1.2	.	.
O=C(/C=C/c1ccccc1)c1ccc2c(c1)OCO2	-0.5	-5.1	3.4	29.6*	-0.8	-0.1	49.8*	34.4*
CN1C2CCC1/C(=C\c1ccccc1F)C(=O)/C2=C/c1ccccc1F	-3.3	-0.1	2.9	24.8*	-2.3	-2.3	26.3*	27.5*
O=C1CC(c2ccc(Cl)cc2)Oc2ccc(Cl)cc21 (configuration not stated)	3.8	-1.5	0.0	23.2*	0.4	-3.0	62.2*	33.3*
COc1ccc(/C=C2\CCc3ccccc3C2=O)cc1OC	-4.9	0.8	0.8	-0.5	3.2	1.0	.	.
CCCNC(=O)Nc1ccc2c(c1)N(C)C(=O)c1ccccc1S2	0.4	-1.1	0.3	32.7*	1.6	0.0	53.8*	4.0
COc1cccc(C2=NC(C)(C)NC(c3ccccc3O)C2)c1 (configuration not stated)	6.2	-5.2	3.2	56.9*	-0.5	0.2	73.2*	72.1*
O=C(Cc1ccc(S(=O)(=O)N2CCOCC2)s1)Nc1cc(C(F)(F)F)cc(C(F)(F)F)c1	4.4	4.2	1.0	-8.6	1.0	0.2	.	.
CC1(C)Cc2c(C#N)c(NC3CCCCC3)nc(-c3ccco3)c2CO1	.	.	.	34.2*	.	.	32.9*	41.1*
COc1ccc(-n2nnnc2S(=O)(=O)Cc2ccc(C(=O)O)cc2)cc1	0.6	1.5	-0.6	54.3*	1.6	-2.6	78.8*	81.3*
COC(=O)C1CN(Cc2ccccc2)CCS(=O)(=O)N1Cc1cn(Cc2ccc(F)cc2)nn1 (configuration not stated)	0.1	9.7	3.9	.	-0.8	11.7	.	.
COC(=O)C1=C(C)N(C)C(=NCc2cccc(C(F)(F)F)c2)NC1c1ccccc1 (configuration not stated)	5.2	-0.2	4.1	.	3.1	3.8	.	.
CCC(=O)Nc1nnc(S(=O)(=O)N2CCCCCC2)s1	3.8	4.6	-0.5	9.9	-2.3	-0.1	.	.
O=C1C=CC(=O)N1Cc1ccccc1	2.8	4.0	1.8	31.6*	-2.4	2.7	3.8	1.6
CN1c2ccccc2C(O)=C(C(=O)Nc2ccccc2)S1(=O)=O	7.1	1.7	1.0	3.1	-0.9	-3.1	.	.
Cc1ccc(-c2oc3ncnc(N)c3c2-c2ccc(C)cc2)cc1	4.5	-1.5	-2.0	24.3*	-1.3	-1.9	6.9	4.0
O=c1[nH]c(/C=C/c2cccc([N+](=O)[O-])c2)c([N+](=O)[O-])c(=O)[nH]1	13.0	-3.9	2.5	25.0*	4.6	0.8	91.3*	85.4*
